Here are results for 40 compounds from the supplement of paper PMC8975748.

Structures can show the parent of a compound that is named as a salt.

This assay deals with Saccharomyces cerevisiae BY4741 SeMeCo community. Kind of assay: z-score of subpopulation abundance vs DMSO median, subpopulation auxotrophic for HL; higher = larger share of this subpopulation than in DMSO controls. The settings on record: 10 µM; 24 h; SM minimal medium; subpopulation (auxotrophy): HL. The method, then: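 Fluorescent four-plasmid SeMeCo (self-establishing metabolically cooperating S. cerevisiae BY4741 community; plasmids pH-mRuby2, pL-mWasabi, pU-eCFP, pM-TagRFP657) was grown 24 h in minimal SM medium with each Selleck FDA-approved drug at 10 µM in 384-well plates. Cells were fixed and imaged by high-content confocal microscopy. For each auxotrophic subpopulation (and the prototroph), a z-score gives the deviation from the DMSO vehicle-control population median.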
For `CC1CCc2c(N3CCC(O)CC3)c(F)cc3c(=O)c(C(=O)O)cn1c23` (stereo not given) [Nadifloxacin], the “z-score of subpopulation abundance” value is 0. Turning to `O=C1[C@@H]2[C@H]3CC[C@H](C3)[C@@H]2C(=O)N1C[C@@H]1CCCC[C@H]1CN1CCN(c2nsc3ccccc23)CC1` [lurasidone], the “z-score of subpopulation abundance” value was 0.22. The value for `COCC1=C(C(=O)OC(C)OC(=O)OC(C)C)N2C(=O)[C@@H](NC(=O)/C(=N\OC)c3csc(N)n3)[C@H]2SC1` (stereo not given in full) [Cefpodoxime proxetil] was -0.24.

`COc1cc(NC(C)CCCN)c2ncccc2c1` (stereo not given) [Primaquine Diphosphate]: the “z-score of subpopulation abundance” value was -0.43. For `CN1CCN(C2=Nc3cc(Cl)ccc3Nc3ccccc32)CC1` [Clozapine] the value was 0.94; for `COc1cc(C(C)=O)ccc1OCCCN1CCC(c2noc3cc(F)ccc23)CC1` [Iloperidone], 0.55; for `O=C(O)c1cccnc1Nc1cccc(C(F)(F)F)c1` [Niflumic acid], -0.39. Consider `CCn1cc(C(=O)O)c(=O)c2ccc(C)nc21` [Nalidixic acid], for which the “z-score of subpopulation abundance” value was -0.13.

As to `COc1cc(O)c(C(=O)Nc2nc(C(=O)NCCN(C(C)C)C(C)C)cs2)cc1OC` [Acotiamide], the “z-score of subpopulation abundance” value came to 1.99. For `CCN(CC)CCOc1ccc(C(=C(Cl)c2ccccc2)c2ccccc2)cc1` [Clomifene citrate] the value was 1.64; for `CNC1CCCN(c2c(F)cc3c(=O)c(C(=O)O)cn(C4CC4)c3c2OC)C1` (stereo not given) [Balofloxacin], -0.7. The value for `COc1ccc([C@@H]2Sc3ccccc3N(CCN(C)C)C(=O)[C@@H]2OC(C)=O)cc1` [Diltiazem HCl] was -0.78. Take `CC[C@H]1OC(=O)[C@H](C)[C@@H](O[C@H]2C[C@@](C)(OC)[C@@H](O)[C@H](C)O2)[C@H](C)[C@@H](O[C@@H]2O[C@H](C)C[C@H](N(C)C)[C@H]2O)[C@](C)(O)C[C@@H](C)CN(C)[C@H](C)[C@@H](O)[C@]1(C)O` [Azithromycin]: the “z-score of subpopulation abundance” value was -0.27. As for `NS(=O)(=O)Cc1noc2ccccc12` [Zonisamide], the “z-score of subpopulation abundance” value came to 0.85. For `Cc1ccc(Sc2ccccc2N2CCNCC2)c(C)c1` [Vortioxetine] the value was 0.77. For `Cc1cc(/C=C/c2ccc3cc(N(C)C)ccc3[n+]2C)c(C)n1-c1ccccc1` [pyrvinium] the value was -1.44. Consider `NC[C@H]1O[C@H](O[C@H]2[C@H](O[C@@H]3O[C@H](CO)[C@@H](O)[C@H]3O)[C@@H](O)[C@H](N)C[C@@H]2N)[C@H](N)[C@@H](O)[C@@H]1O` [Ribostamycin Sulfate], for which the “z-score of subpopulation abundance” value is -0.49. With `NC[C@H]1O[C@H](O[C@H]2[C@H](O)[C@@H](O[C@H]3O[C@H](CO)[C@@H](O)[C@H](N)[C@H]3O)[C@H](N)C[C@@H]2N)[C@H](O)[C@@H](O)[C@@H]1O` [Kanamycin sulfate], the “z-score of subpopulation abundance” value turned out to be 1.08. The value for `Cc1cccc(C)c1NC(=O)C1CCCCN1C` (stereo not given) [Mepivacaine] was -0.24. Turning to `Oc1cccc(O)c1` [Resorcinol], the “z-score of subpopulation abundance” value was -0.43.

As for `CN[C@@H]1[C@@H](O)[C@@H](O[C@@H]2[C@@H](O)[C@H](O[C@H]3O[C@H](CN)[C@@H](O)[C@H](O)[C@H]3O)[C@@H](N)C[C@H]2NC(=O)[C@@H](O)CN)OC[C@]1(C)O` [Isepamicin Sulphate], the “z-score of subpopulation abundance” value is -1.07. For `CCCc1nc(C)c2c(=O)nc(-c3cc(S(=O)(=O)N4CCN(CC)CC4)ccc3OCC)[nH]n12` [Vardenafil HCl Trihydrate] the value was -0.13; for `CN(Cc1cnc2nc(N)nc(N)c2n1)c1ccc(C(=O)N[C@@H](CCC(=O)O)C(=O)O)cc1` [Methotrexate], 6.68; for `COc1cc(NS(=O)(=O)c2ccc(N)cc2)ncn1` [Sulfamonomethoxine], -0.82. As to `CC(=O)NC[C@H]1CN(c2ccc(N3CCOCC3)c(F)c2)C(=O)O1` [Linezolid], the “z-score of subpopulation abundance” value is -0.58.

Take `CC(C)c1nc(N(C)S(C)(=O)=O)nc(-c2ccc(F)cc2)c1/C=C/[C@@H](O)C[C@@H](O)CC(=O)O` [Rosuvastatin Calcium]: the “z-score of subpopulation abundance” value worked out at 0.38. The value for `O=c1[nH]c(=O)n([C@H]2C[C@H](O)[C@@H](CO)O2)cc1/C=C/Br` [Brivudine] was -1.84. The value for `COc1cccc2c1C(=O)c1c(O)c3c(c(O)c1C2=O)C[C@@](O)(C(C)=O)C[C@@H]3O[C@H]1C[C@H](N)[C@H](O)[C@H](C)O1` [Daunorubicin HCl] was 0.73; that for `CCC1(C)CC(=O)NC1=O` (stereo not given) [Ethosuximide] was 0.36; that for `CN(C)CCCN1c2ccccc2Sc2ccccc21` [Promazine hydrochloride] was -0.82. The value for `COc1ccc2c(c1)c(CC(=O)OCC(=O)O)c(C)n2C(=O)c1ccc(Cl)cc1` [Acemetacin] was 0.11; that for `CC(C(=O)O)c1cccc(C(=O)c2ccccc2)c1` (stereo not given) [Ketoprofen] was 1.42; that for `CCN(CC)CCOC(=O)c1ccc(N)cc1` [Procaine HCl] was -0.7.

For `CNCC[C@H](Oc1cccc2ccccc12)c1cccs1` [Duloxetine HCl], the “z-score of subpopulation abundance” value was -1.07.

As for `CC(=O)OC(C)C[N+](C)(C)C` (stereo not given) [Methacholine chloride], the “z-score of subpopulation abundance” value was determined as 0.45. For `OCCN(CCO)c1nc(N2CCCCC2)c2nc(N(CCO)CCO)nc(N3CCCCC3)c2n1` [Dipyridamole] the value was 6.01. As to `CCCCCCCCN=C(N)NC(N)=NCc1ccc(Cl)c(Cl)c1` [Olanexidine Hydrochloride semihydrate], the “z-score of subpopulation abundance” value is 11.1.

On to `CN1CCN(CC(=O)N2c3ccccc3C(=O)Nc3cccnc32)CC1` [Pirenzepine dihydrochloride], for which the “z-score of subpopulation abundance” value is -0.63.

For the compound `O=C1c2c(O)ccc(O)c2C(=O)c2c(NCCNCCO)ccc(NCCNCCO)c21` [Mitoxantrone 2HCl], the “z-score of subpopulation abundance” value is 20.9.

Consider `C[C@]12CC[C@@H]3c4ccc(O)cc4CC[C@H]3[C@@H]1CCC2=O` [Estrone], for which the “z-score of subpopulation abundance” value is -0.05.
